# FGF22 binding: binders of recombinant human FGF22 by thermal shift; AID 651658; Q9HCT0; 1.5% of 340,000 active; activity (Tm shift, normalised), % at 9.99 µM; SYPRO orange fluorescence; percent of sucrose octasulfate shift, DMSO zero;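 active = mean Tm shift, scaled 0 neutral to 100 positive control, at about 1.3% or above, every replicate too, limit read from the data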
# Target sequence (Q9HCT0 whole entry, looked up): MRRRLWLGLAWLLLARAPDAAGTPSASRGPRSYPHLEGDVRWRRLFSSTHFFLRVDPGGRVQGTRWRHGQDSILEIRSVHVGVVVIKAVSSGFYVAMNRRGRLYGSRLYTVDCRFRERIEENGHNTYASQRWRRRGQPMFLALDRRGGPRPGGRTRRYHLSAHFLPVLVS
# CFTR F508del cor: CFTR F508del correction in bronchial cells; activity (quench increase), % at 7.58 µM; 0.36% of 350,000 active; CFBE cells, YFP halide quenching; stimulated with forskolin plus potentiator P3; % fluorescence drop versus neutral controls;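 active = mean added fluorescence quench of at least 8% versus neutral control, with both replicates also reaching 8%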;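 note: cells transiently co-express mutant CFTR-F508del with the halide-sensitive YFP; corrector assay measuring rescue of mutant channel to the surface after 24 h compound exposure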
# Vif imaging: inhibitors of HIV Vif | HEK293T cells, Vif self-association by quenched fluorescence, imaging, 24 h | AID 602346 | 0.35% of 340,000 active | inhibition, % at 7.49 µM; in the data active = inhibition above about 50%, passing the limit was not always enough
# An asterisk follows results filed as active; ? = inconclusive; nt = no result given. Shown are actives, neighbours in structure and some others; about 1.7% of the full set was active somewhere.
SMILES,FGF22 binding,CFTR F508del cor,Vif imaging
CCC(=O)Nc1ccc2c(c1)OC[C@H](C)N(CCc1ccccc1)C[C@@H](C)[C@@H](OC)CN(C)C2=O,0,-1,nt
Cc1noc(C)c1NC(=O)N(C)C[C@@H]1Oc2c(NC(=O)Nc3ccccc3)cccc2C(=O)N([C@@H](C)CO)C[C@@H]1C,nt,-1,nt
O=C(C[C@H]1CC[C@H]2[C@@H](COC[C@@H](O)CN2CCc2ccccc2)O1)NCc1ccc(Oc2ccccc2)cc1,0,-6,nt
O=C(COC(=O)c1ccc([N+](=O)[O-])s1)NCCc1ccccc1,nt,nt,-2
Cc1noc(C)c1NC(=O)Nc1cccc2c1O[C@@H](CN(C)C(=O)NC(C)C)[C@H](C)CN([C@H](C)CO)C2=O,0,4,nt
C[C@@H]1CN([C@@H](C)CO)C(=O)Cc2cc(NS(=O)(=O)c3cccs3)ccc2O[C@H]1CN(C)C,0,-2,nt
C[C@H](CO)N1C[C@H](C)[C@@H](CN(C)Cc2ccc3c(c2)OCO3)Oc2ccc(NC(=O)CCCN(C)C)cc2CC1=O,1,7,nt
CCN1/C(=C2\C(=O)N(c3ccccc3)N=C2C)C=Cc2cc(C)ccc21,43*,5,0
COc1ccc(N/C(N)=N/c2nc(C)cc(C)n2)c(OC)c1,0,5,-1
O=C(C[C@@H]1C=C[C@@H](NC(=O)C2CC2)[C@@H](CO)O1)NCc1ccncc1,0,1,nt
CNC[C@H]1OCCCC[C@H](C)Oc2ccc(NS(=O)(=O)c3ccccc3)cc2C(=O)N([C@@H](C)CO)C[C@H]1C,0,2,nt
O=[N+]([O-])c1ccc(CSc2nnc(SCc3ccccc3)s2)cc1,44*,3,-15
C/C=C/c1ccc2c(c1)O[C@@H](CN(C)C(=O)c1ccccc1F)[C@H](C)CN([C@H](C)CO)S2(=O)=O,0,1,nt
Cc1cc(=O)oc2cc(OC(C)C(=O)NCC3CCCO3)ccc12 (stereo not drawn),44*,-1,2
CC(C)NC(=O)Nc1cccc2c1O[C@@H](CN(C)Cc1ccccc1)[C@@H](C)CN([C@H](C)CO)C2=O,0,-1,nt
O=C(COC(=O)c1ccc([N+](=O)[O-])s1)NC(=O)NCc1ccccc1,43*,3,20
CC(=O)N1CCC(=NNC(=O)c2cc3ccccc3cc2O)CC1,0,-2,51*
COc1ccccc1[N+](=O)[O-],0,1,-2
O=CNc1ccc2c3c(cccc13)-c1ccccc1-2,45*,3,56*
CC(C)CC#Cc1ccc2c(c1)O[C@H](CN(C)C(=O)C1CCCCC1)[C@H](C)CN([C@@H](C)CO)S2(=O)=O,0,-2,nt
CCC(=O)N1C[C@H](C)[C@@H](OC)CN(C)C(=O)c2cc(NS(=O)(=O)CC)ccc2OC[C@H]1C,0,0,nt
CCCSc1nc2ccccc2n1CC(=O)O,0,2,1
C[C@H]1CN([C@@H](C)CO)C(=O)c2cc(NC(=O)Cc3cn(C)c4ccccc34)ccc2O[C@@H]1CN(C)CC1CC1,0,2,nt
Cc1cccc(N/C(N)=N/c2nc(C)cc(=O)[nH]2)c1,43*,-1,4
O=C(Nc1ccc(Cl)cc1)N[C@H]1CC[C@H](CCNS(=O)(=O)c2ccccc2F)O[C@H]1CO,1,-1,nt
SMILES,FGF22 binding,CFTR F508del cor,Vif imaging
COCCNC(=O)C(=O)N/N=C(\C)CC(=O)Nc1cccnc1,44*,-2,?
COCCOC(=O)N1C(=O)[C@@]2(c3ccccc31)[C@H](c1ccccc1OCCO)N1[C@H](c3ccccc3)[C@H](c3ccccc3)OC(=O)[C@H]1[C@@H]2C(N)=O,24*,0,nt
CCOC(=O)C1(CCOC)CCN(Cc2ccncc2)CC1,43*,-1,11
C[C@@H]1CN([C@H](C)CO)C(=O)c2cc(NC(=O)CCCCCC(=O)Nc3ccccc3N)ccc2O[C@H]1CN(C)S(=O)(=O)c1ccc(F)cc1,0,1,nt
O=C(C[C@H]1CC[C@@H]2[C@H](COC[C@@H](O)CN2Cc2ccc(F)cc2)O1)NCc1ccncn1,0,-2,nt
Cc1ccc(/C=N/NC(=O)c2ccc3c(c2)OCCO3)s1,0,5,2
O=C(O)c1cccc([N+](=O)[O-])c1C(=O)Nc1nc2ccccc2s1,43*,2,3
CCCNC(=O)c1ccc(SCC(=O)N(CC)CC)c([N+](=O)[O-])c1,0,1,65*
Cc1noc(C)c1S(=O)(=O)Nc1ccc2c(c1)C(=O)N([C@H](C)CO)C[C@H](C)[C@@H](CN(C)S(=O)(=O)c1c(C)noc1C)OCCCC[C@H](C)O2,0,0,nt
O=C(Nc1ccc2c(c1)[C@H]1C[C@H](CC(=O)N3CCOCC3)O[C@@H](CO)[C@H]1O2)NC1CCCC1,0,2,nt
CCCC(C)C(=O)Nc1ccc(S(N)(=O)=O)cc1 (stereo not drawn),nt,3,3
C[C@@H]1CN([C@H](C)CO)C(=O)c2cc(NC(=O)Nc3ccc(F)cc3)ccc2O[C@H]1CN(C)C(=O)Nc1cccc2ccccc12,0,2,nt
C[C@@H]1CN([C@H](C)CO)S(=O)(=O)c2ccc(C#Cc3ccccc3F)cc2O[C@H]1CN(C)C(=O)Cc1cccnc1,0,10*,nt
CCOc1ccc(NC(=O)CN(C)C(=O)c2cc(S(=O)(=O)N3CCCCC3)ccc2Cl)cc1OCC,0,1,92*
C[C@@H]1CN([C@@H](C)CO)C(=O)Cc2cc(NC(=O)Nc3ccc4c(c3)OCO4)ccc2O[C@H]1CN(C)CC1CCCCC1,0,1,nt
C[C@H]1CN([C@@H](C)CO)C(=O)c2cc(C#CCN(C)C)cnc2O[C@H]1CN(C)C(=O)Nc1cccc(F)c1,0,-1,nt
CC(C)(O)C#Cc1ccc(C(=O)N2CCN(c3ccccc3)CC2)cc1,43*,1,-5
CC(C)CC1(C2CCCC2)NC(=O)NC1=O (stereo not drawn),0,-2,0
O=[N+]([O-])c1cc(-c2ccc(/C=N\n3cnnc3)o2)cc([N+](=O)[O-])c1,0,0,121*
CO[C@@H]1CN(C)C(=O)c2ccc(NC(=O)C3CCOCC3)cc2OC[C@@H](C)N(C)C[C@H]1C,nt,3,nt
Cn1cccc1Cc1nnc(SCC(=O)N2CCCC2)n1CCc1ccccc1,43*,5,-1
C[C@@H]1CN([C@@H](C)CO)S(=O)(=O)c2ccc(/C=C/c3ccccc3)cc2O[C@@H]1CN(C)C(=O)Nc1ccc(F)cc1,1,1,nt
C[C@H](CO)N1C[C@H](C)[C@@H](CN(C)C(=O)Nc2ccc(C(F)(F)F)cc2)Oc2ncc(-c3ccc(C#N)cc3)cc2C1=O,0,0,nt
COc1cc(OC)cc(-c2c(-c3ccc(F)cc3)c3cc(-c4ccc(OC)nc4)ccc3n2C)c1,0,1,7
Cc1nc(-c2ccc3c(c2)OCCO3)cs1,43*,1,-7
Cc1cc(C)cc(NC(=O)C2C3C=CC(O3)C2C(=O)O)c1 (stereo not drawn),0,-2,51*
COc1cccc(-c2ccc3c(c2)[C@@H]2[C@@H](CCN2C(=O)c2ccc(F)cc2)[C@@H](CO)N3)c1,0,0,nt

# Screens as filed in PubChem.
